# How the values were obtained:
# Experiment in all cases: DAPPL (digital affinity profiling via proximity ligation, sequencing); 10 mM Tris-HCl pH 7.5, 50 mM NaCl, 1 mM DTT, 4% glycerol, room temperature, 30 min; GST-TFs on glutathione beads, 16-mer random dsDNA library, 0.1% formaldehyde crosslink after washing; high values mean tight binding
# Settings in all cases: protein: recombinant; tags: N-terminal GST; dsDNA, one strand shown
# [1] = molecular target: T1, ETV2 (Homo sapiens, UniProt O00321 1-342)
# T1 sequence: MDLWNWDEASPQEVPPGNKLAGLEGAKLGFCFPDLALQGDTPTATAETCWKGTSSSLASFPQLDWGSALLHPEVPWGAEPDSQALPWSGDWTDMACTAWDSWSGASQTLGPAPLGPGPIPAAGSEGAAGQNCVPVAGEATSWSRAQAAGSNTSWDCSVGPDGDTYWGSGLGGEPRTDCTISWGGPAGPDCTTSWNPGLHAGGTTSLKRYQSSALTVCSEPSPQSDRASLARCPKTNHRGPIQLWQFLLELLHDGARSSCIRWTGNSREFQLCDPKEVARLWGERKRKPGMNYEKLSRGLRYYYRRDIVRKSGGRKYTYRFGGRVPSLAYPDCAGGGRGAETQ
# How it was run: (§1)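 Yeast served to express human transcription factors as GST fusions, which were then captured on glutathione beads and labelled with DNA barcodes. Pooled with a tag-only sample, they were incubated with 200 nmole of a 16-mer random double-stranded DNA library for 30 min at room temperature in Tris/NaCl/DTT/glycerol buffer, washed, crosslinked with 0.1% formaldehyde, ligated by proximity, amplified by PCR and sequenced. Dividing each hexamer's read frequency for a factor by its frequency for the tag-only sample gives the binding signal.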
# [2] = molecular target: T2, ELF3 (Homo sapiens, UniProt P78545 1-371)
# T2 sequence: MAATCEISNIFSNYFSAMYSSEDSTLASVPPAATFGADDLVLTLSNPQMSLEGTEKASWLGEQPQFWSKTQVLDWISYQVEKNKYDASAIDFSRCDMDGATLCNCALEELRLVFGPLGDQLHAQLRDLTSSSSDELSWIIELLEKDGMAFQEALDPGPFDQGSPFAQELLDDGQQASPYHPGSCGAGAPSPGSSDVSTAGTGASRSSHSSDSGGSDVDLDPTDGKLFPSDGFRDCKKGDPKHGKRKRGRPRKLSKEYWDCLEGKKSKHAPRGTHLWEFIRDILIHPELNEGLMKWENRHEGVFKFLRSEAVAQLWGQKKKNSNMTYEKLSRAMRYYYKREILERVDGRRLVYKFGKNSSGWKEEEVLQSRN
# How it was run: as §1
# [3] = molecular target: ETV1 (Homo sapiens, UniProt P50549 1-477)
# How it was run: as §1
# [4] = molecular target: T3, ERF (Homo sapiens, UniProt P50548 1-548)
# T3 sequence: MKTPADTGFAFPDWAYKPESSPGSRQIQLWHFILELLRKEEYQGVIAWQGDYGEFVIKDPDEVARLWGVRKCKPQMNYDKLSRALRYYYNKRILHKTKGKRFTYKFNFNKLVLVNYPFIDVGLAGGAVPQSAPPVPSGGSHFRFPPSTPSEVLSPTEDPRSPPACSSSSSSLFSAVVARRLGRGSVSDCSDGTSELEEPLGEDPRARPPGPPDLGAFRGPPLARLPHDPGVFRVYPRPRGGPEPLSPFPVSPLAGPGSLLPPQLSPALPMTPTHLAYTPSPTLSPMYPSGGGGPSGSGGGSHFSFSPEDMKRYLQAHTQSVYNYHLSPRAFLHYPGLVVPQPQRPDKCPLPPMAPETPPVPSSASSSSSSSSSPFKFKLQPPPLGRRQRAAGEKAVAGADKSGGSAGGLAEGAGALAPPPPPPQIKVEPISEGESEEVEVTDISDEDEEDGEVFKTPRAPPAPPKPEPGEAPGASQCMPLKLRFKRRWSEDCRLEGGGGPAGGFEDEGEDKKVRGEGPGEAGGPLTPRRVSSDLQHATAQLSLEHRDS
# How it was run: as §1
# [5] = molecular target: T4, ETV3L (Homo sapiens, UniProt Q6ZN32 1-361)
# T4 sequence: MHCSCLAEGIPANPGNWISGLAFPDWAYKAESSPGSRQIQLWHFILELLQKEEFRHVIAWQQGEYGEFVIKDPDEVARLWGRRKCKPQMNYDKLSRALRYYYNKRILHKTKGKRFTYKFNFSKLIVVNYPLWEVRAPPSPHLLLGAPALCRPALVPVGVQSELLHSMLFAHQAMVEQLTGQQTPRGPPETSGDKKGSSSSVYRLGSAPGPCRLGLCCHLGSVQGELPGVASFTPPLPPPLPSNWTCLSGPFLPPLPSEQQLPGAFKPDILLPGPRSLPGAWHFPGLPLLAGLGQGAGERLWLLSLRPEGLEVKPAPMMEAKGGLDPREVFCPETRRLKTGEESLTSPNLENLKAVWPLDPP
# How it was run: as §1
# [6] = molecular target: T5, ETS2 (Homo sapiens, UniProt P15036 1-469)
# T5 sequence: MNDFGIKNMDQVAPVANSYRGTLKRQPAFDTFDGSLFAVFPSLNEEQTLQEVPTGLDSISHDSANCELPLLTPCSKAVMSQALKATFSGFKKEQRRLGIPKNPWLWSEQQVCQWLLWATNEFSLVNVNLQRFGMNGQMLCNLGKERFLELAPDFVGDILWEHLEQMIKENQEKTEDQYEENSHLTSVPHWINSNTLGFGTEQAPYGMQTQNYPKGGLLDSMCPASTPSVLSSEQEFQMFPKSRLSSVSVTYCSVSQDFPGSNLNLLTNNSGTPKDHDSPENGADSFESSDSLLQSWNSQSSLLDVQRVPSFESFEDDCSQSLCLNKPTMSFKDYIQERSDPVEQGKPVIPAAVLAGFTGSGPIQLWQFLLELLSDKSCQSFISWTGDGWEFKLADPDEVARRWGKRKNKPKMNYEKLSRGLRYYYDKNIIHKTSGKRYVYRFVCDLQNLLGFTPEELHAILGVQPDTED
# How it was run: as §1
# [7] = molecular target: T6, ETV7 (Homo sapiens, UniProt Q9Y603 1-341)
# T6 sequence: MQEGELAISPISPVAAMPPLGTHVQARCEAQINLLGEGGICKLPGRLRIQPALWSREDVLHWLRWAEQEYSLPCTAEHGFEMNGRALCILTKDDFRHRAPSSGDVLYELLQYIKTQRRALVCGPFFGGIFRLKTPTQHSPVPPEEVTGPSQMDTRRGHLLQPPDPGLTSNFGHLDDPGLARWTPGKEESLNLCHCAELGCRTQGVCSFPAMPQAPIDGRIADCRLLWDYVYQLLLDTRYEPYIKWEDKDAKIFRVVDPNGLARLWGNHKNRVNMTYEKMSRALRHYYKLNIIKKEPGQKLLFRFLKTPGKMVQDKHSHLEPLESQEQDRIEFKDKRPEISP
# How it was run: as §1
# [8] = molecular target: T7, ETV3 (Homo sapiens, UniProt P41162-2 1-143)
# T7 sequence: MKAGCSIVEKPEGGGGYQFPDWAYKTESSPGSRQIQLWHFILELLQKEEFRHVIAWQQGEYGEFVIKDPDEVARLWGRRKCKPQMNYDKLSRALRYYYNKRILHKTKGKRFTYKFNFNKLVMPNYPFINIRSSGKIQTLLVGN
# How it was run: as §1
# [9] = molecular target: ETV6 (Homo sapiens, UniProt P41212 1-452)
# How it was run: as §1
# ETV1, sequence (P50549 whole entry): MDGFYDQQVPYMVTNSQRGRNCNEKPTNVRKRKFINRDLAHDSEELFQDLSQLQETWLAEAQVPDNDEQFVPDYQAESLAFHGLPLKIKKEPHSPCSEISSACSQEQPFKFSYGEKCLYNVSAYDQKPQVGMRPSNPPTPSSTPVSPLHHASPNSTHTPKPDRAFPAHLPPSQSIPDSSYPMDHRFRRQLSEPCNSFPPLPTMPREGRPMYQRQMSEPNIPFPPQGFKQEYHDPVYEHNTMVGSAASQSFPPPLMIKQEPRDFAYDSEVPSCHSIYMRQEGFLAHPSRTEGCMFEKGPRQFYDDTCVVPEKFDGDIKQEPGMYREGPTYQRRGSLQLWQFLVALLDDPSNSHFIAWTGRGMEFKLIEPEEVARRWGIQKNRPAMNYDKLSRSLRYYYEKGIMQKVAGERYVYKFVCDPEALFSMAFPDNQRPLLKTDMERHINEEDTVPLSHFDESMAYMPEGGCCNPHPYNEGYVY
# ETV6, sequence (P41212 whole entry): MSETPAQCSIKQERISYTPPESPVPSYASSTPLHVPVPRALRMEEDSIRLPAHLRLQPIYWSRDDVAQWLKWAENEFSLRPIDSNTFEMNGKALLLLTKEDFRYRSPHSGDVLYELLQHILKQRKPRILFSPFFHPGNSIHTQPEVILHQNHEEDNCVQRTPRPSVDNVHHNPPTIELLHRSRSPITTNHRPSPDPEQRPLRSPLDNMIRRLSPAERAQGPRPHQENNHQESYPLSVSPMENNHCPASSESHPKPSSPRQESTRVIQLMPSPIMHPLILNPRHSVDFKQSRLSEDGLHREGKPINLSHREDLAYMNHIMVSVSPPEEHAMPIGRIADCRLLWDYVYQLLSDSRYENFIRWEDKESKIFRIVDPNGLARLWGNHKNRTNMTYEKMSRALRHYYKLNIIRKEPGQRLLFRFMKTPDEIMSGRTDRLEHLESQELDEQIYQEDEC
sequence,measurement,setting,value
TCAATC,binding signal,[1],"1.13 fold enrichment (6-mer frequency, TF over GST control)"
same,binding signal,[2],"1.09 fold enrichment (6-mer frequency, TF over GST control)"
same,binding signal,[3],"1.04 fold enrichment (6-mer frequency, TF over GST control)"
same,binding signal,[4],"1.09 fold enrichment (6-mer frequency, TF over GST control)"
same,binding signal,[5],"1.05 fold enrichment (6-mer frequency, TF over GST control)"
same,binding signal,[6],"1.04 fold enrichment (6-mer frequency, TF over GST control)"
same,binding signal,[7],"1.01 fold enrichment (6-mer frequency, TF over GST control)"
same,binding signal,[8],"1.01 fold enrichment (6-mer frequency, TF over GST control)"
same,binding signal,[9],"1.06 fold enrichment (6-mer frequency, TF over GST control)"
